PubChem BioAssay (Tox21)
Unmarked numbers belong to inactive results. Records with an inconclusive call do not appear. Where a call stands in place of a potency, no number is given. Active and inactive are the calls of the source. Unless noted, the call rests on the fitted dose curve; in most records, active means well fitted curve in the direction sought with a large enough effect in the repeat runs; inconclusive means weak or mixed curves; inactive means no such curve, though single readings can be large; an effect the other way counts as inactive or inconclusive. Positions of bridges follow the written chain, without caps; N, C: chain ends. Non-standard residues stand in square brackets, D forms with d. Residues, ends and D or L forms follow the SMILES beside them. hArg = N=C(N)NCCCC[C@H](N)C(=O)O; Mpa = O=C(O)CCS

What was measured:
[1] = qHTS assay for small molecule agonists of the p53 signaling pathway (AID 651631; calls by dose curve; further: nearly all actives have a fitted effect of over 15% in size)
In short: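 Agonist mode screen using a stably integrated beta-lactamase gene under p53 response elements in HCT-116 cells. Compound exposure lasts 16 h at 37 °C; fluorescence intensity is measured following 2 h FRET substrate loading.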

[2] = qHTS assay for small molecules that induce genotoxicity in human embryonic kidney cells expressing luciferase-tagged ATAD5 (AID 651632); further: nearly all actives have a fitted effect of over 15% in size
In short: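 A rise in luciferase signal from ATAD5-tagged HEK293T cells marks genetic stress. Cells were exposed to compounds for 16 hr at 37C, 5% CO2, then luciferase was quantified after a 30 min room-temperature incubation with Amplite.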

[3] = qHTS assay for small molecule agonists of the p53 signaling pathway - cell viability (AID 651633; calls by dose curve;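 further: p53RE-bla HCT reporter cells with a stable beta-lactamase p53 reporter; series mostly up to about 83 µM; nearly all actives have a fitted effect of over 30% in size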)
In short: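 Viability counter-read: CellTiter-Glo luminescence (30 min, room temperature) in the same p53RE-bla plates. These plates had been exposed to compounds for 16 h at 37 C.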

[4] = qHTS assay for small molecules that induce genotoxicity in human embryonic kidney cells expressing luciferase-tagged ATAD5 - cell viability (AID 651634; calls by dose curve; further: nearly all actives have a fitted effect of over 25% in size)
In short: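 Cytotoxicity counter-readout: after 15.5 hr compound treatment at 37C, live-cell protease activity in ATAD5-luciferase HEK293T cells measured by CellTiter-Fluor fluorescence, 30 min development at 37C.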

[5] = qHTS assay for small molecule disruptors of the mitochondrial membrane potential - cell viability (AID 720634; calls by dose curve;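 further: human HepG2 liver cancer cells; series mostly up to about 83 µM; nearly all actives have a fitted effect of over 20% in size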)
In short: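 Cytotoxicity was quantified from ATP content by CellTiter-Glo luminescence in the same wells as the MMP dye read-out. HepG2 (2,000 cells/well) were plated overnight and exposed to compounds for 1 hr at 37 C.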

[6] = qHTS assay for small molecule disruptors of the mitochondrial membrane potential (AID 720635); further: potency means the concentration at half of the fitted maximal effect
In short: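 Mitochondrial membrane potential tracked with Mito-MPS dye, red aggregates (ex 540/em 590 nm) against green monomers (ex 490/em 535 nm). Compound treatment 1 hr at 37C, dye 30 min in HepG2.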

[7] = qHTS assay to test for compound auto fluorescence at 590 nm (red) in HepG2 cells (AID 720674)
In short: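 Red autofluorescence (Ex/Em 540/590 nm, Rose Bengal sodium equivalents) was measured in HepG2 cells, 2,000 per well in MEM plus 10% FBS, plated overnight at 37 C. Readings were taken 1 hr after adding 23 nL compound or DMSO, at 37 C and 5% CO2.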

[8] = qHTS assay to test for compound auto fluorescence at 535 nm (green) in HepG2 cells (AID 720675)
[9] = qHTS assay to test for compound auto fluorescence at 460 nm (blue) in HEK293 cells (AID 720678)
In short: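 Blue read-out at excitation 405 nm and emission 460 nm follows overnight compound exposure of HEK293 cells at 37C in 5% CO2. Activity is given as auto fluorescence equivalency to triamterene.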

[10] = qHTS assay to test for compound auto fluorescence at 590 nm (red) in HEK293 cells (AID 720679)
In short: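 Red channel, Ex/Em 540/590nm; signal expressed as equivalency to Rose Bengal sodium. HEK293, 2,000 cells/well, 10% dialyzed FBS; 23 nL compound pinned after 4-5 hr attachment; overnight 37C/5% CO2 before reading.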

Structure (SMILES) | outcome [1] | outcome [2] | outcome [3] | Potency [4] | outcome [5] | Potency [6] | outcome [7] | outcome [8] | outcome [9] | outcome [10] | fluorescence, relative to Rose Bengal [7] | fluorescence, % of fluorescein control [8] | fluorescence, % of triamterene [9] | fluorescence, % of fluorescent control [10]
CC(C)=CCC/C(C)=C/COC=O | inactive | inactive | inactive | inactive | inactive | inactive | inactive | inactive | inactive | inactive |  |  |  | 
CCCc1ccc(O)cc1 | inactive | inactive | inactive | inactive | inactive | 54.5 µM (active) | inactive | inactive | inactive | inactive |  |  |  | 
CC(C)OC(=O)OCOP(=O)(CO[C@H](C)Cn1cnc2c(N)ncnc21)OCOC(=O)OC(C)C | inactive | inactive | inactive | inactive | inactive | inactive | inactive | inactive | inactive | inactive |  |  |  | 
CC1c2ccccc2CN1NC(=O)c1ccc(Cl)c(S(N)(=O)=O)c1 (centres undefined) | inactive | inactive | inactive | inactive | inactive | inactive | inactive | inactive | inactive | inactive |  |  |  | 
N#CCC(=O)NN | inactive | inactive | inactive | inactive | inactive | inactive | inactive | inactive | inactive | inactive |  |  |  | 
COS(=O)(=O)O | inactive | inactive | inactive | inactive | inactive | inactive | inactive | inactive | inactive | inactive |  |  |  | 
CC1OCCC1=O (centres undefined) | inactive | inactive | inactive | inactive | inactive | inactive | inactive | inactive | inactive | inactive |  |  |  | 
Cc1cccc(Cl)c1 | inactive | inactive | inactive | inactive | inactive | inactive | inactive | inactive | inactive | inactive |  |  |  | 
O=C(NCN1CCOCC1)c1cnccn1 | inactive | inactive | inactive | inactive | inactive | inactive | inactive | inactive | inactive | inactive |  |  |  | 
Nc1nc(-c2ccccc2)c(Br)c(=O)[nH]1 | inactive | inactive | inactive | inactive | inactive | inactive | inactive | inactive | inactive | inactive |  |  |  | 
O=C(Cl)c1ccccc1[N+](=O)[O-] | inactive | inactive | inactive | inactive | inactive | inactive | inactive | inactive | inactive | inactive |  |  |  | 
c1ccc2cnccc2c1 | inactive | inactive | inactive | inactive | inactive | inactive | inactive | inactive | inactive | inactive |  |  |  | 
CCCCCCCCCCCCCCCCCC#N | inactive | inactive | inactive | inactive | inactive | inactive | inactive | inactive | inactive | inactive |  |  |  | 
OCC1CCC(CO)CC1 (centres undefined) | inactive | inactive | inactive | inactive | inactive | inactive | inactive | inactive | inactive | inactive |  |  |  | 
c1ccc(-c2nn[nH]n2)cc1 | inactive | inactive | inactive | inactive | inactive | inactive | inactive | inactive | inactive | inactive |  |  |  | 
CC1=C(O)C(=O)C(C)O1 (centres undefined) | inactive | inactive | inactive | inactive | inactive | inactive | inactive | inactive | inactive | inactive |  |  |  | 
CC1=NN(c2ccc(S(=O)(=O)O)cc2)C(=O)C1 | inactive | inactive | inactive | inactive | inactive | inactive | inactive | inactive | inactive | inactive |  |  |  | 
COC(=O)c1cccc(Cl)c1 | inactive | inactive | inactive | inactive | inactive | inactive | inactive | inactive | inactive | inactive |  |  |  | 
Cc1ccc(C(C)NC(=O)[C@@H](NC(=O)OC(C)C)C(C)C)cc1 (some centres undefined) | inactive | inactive | inactive | inactive | inactive | inactive | inactive | inactive | inactive | inactive |  |  |  | 
CC(=O)O[C@H]1C[C@@H]2CC[C@@]1(C)C2(C)C | inactive | inactive | inactive | inactive | inactive | inactive | inactive | inactive | inactive | inactive |  |  |  | 
CCOC(CN1CCN(CC(C)C(=O)c2ccccc2)CC1)c1ccccc1 (centres undefined) | inactive | inactive | inactive | inactive | inactive | inactive | inactive | inactive | inactive | inactive |  |  |  | 
CCCCSCCCC | inactive | inactive | inactive | inactive | inactive | inactive | inactive | inactive | inactive | inactive |  |  |  | 
CC(=O)CCc1ccc(OC(C)=O)cc1 | inactive | inactive | inactive | inactive | inactive | inactive | inactive | inactive | inactive | inactive |  |  |  | 
Cc1cc(C)c(C(=O)O)c(C)c1 | inactive | inactive | inactive | inactive | inactive | inactive | inactive | inactive | inactive | inactive |  |  |  | 
CCCCCCCCCOC(=O)c1ccccc1C(=O)OCCCCCCCCC | inactive | inactive | inactive | inactive | inactive | inactive | inactive | inactive | inactive | inactive |  |  |  | 

Structure (SMILES) | outcome [1] | outcome [2] | outcome [3] | Potency [4] | outcome [5] | Potency [6] | outcome [7] | outcome [8] | outcome [9] | outcome [10] | fluorescence, relative to Rose Bengal [7] | fluorescence, % of fluorescein control [8] | fluorescence, % of triamterene [9] | fluorescence, % of fluorescent control [10]
COC(=O)/C=C\C(=O)O | inactive | inactive | inactive | inactive | inactive | inactive | inactive | inactive | inactive | inactive |  |  |  | 
Nc1nnnn1-c1ccccc1 | inactive | inactive | inactive | inactive | inactive | inactive | inactive | inactive | inactive | inactive |  |  |  | 
NC(=O)[C@@H]1CSSCCC(=O)N[C@@H](CCCCN=C(N)N)C(=O)NCC(=O)N[C@@H](CC(=O)O)C(=O)N[C@@H](Cc2c[nH]c3ccccc23)C(=O)N2CCC[C@H]2C(=O)N1 ([Mpa][hArg]GDWPC-NH2; disulfide 1-7) | inactive | inactive | inactive | inactive | inactive | inactive | inactive | inactive | inactive | inactive |  |  |  | 
CC1(C)Oc2ccc(C#N)cc2[C@@H](N2CCCC2=O)[C@@H]1O | inactive | inactive | inactive | inactive | inactive | inactive | inactive | inactive | inactive | inactive |  |  |  | 
O=Cc1cc2ccccc2o1 | inactive | inactive | inactive | inactive | inactive | inactive | inactive | inactive | inactive | inactive |  |  |  | 
CNCCS(=O)(=O)O | inactive | inactive | inactive | inactive | inactive | inactive | inactive | inactive | inactive | inactive |  |  |  | 
CCCCCCCCCCCCCCCCCCOCCO | inactive | inactive | inactive | inactive | inactive | inactive |  |  |  |  | 0.105% [at 18.6 µM] | 0.0331% [at 18.6 µM] | -0.176% [at 18.6 µM] | -0.175% [at 18.6 µM]
N#Cc1cscn1 | inactive | inactive | inactive | inactive | inactive | inactive | inactive | inactive | inactive | inactive |  |  |  | 
N[C@@H](CSCCCO)C(=O)O | inactive | inactive | inactive | inactive | inactive | inactive | inactive | inactive | inactive | inactive |  |  |  | 
C#CCN[C@@H]1CCc2ccccc21 | inactive | inactive | inactive | inactive | inactive | inactive | inactive | inactive | inactive | inactive |  |  |  | 
O=C(O)[C@H](O)c1ccccc1 | inactive | inactive | inactive | inactive | inactive | inactive | inactive | inactive | inactive | inactive |  |  |  | 
CCO | inactive | inactive | inactive | inactive | inactive |  | inactive | inactive | inactive | inactive |  |  |  | 
CC(=O)C(C)O (centres undefined) | inactive | inactive | inactive | inactive | inactive | inactive | inactive | inactive | inactive | inactive |  |  |  | 
CCn1cc(C(=O)O)c(=O)c2cnc(N3CCCC3)nc21 | inactive | inactive | inactive | inactive | inactive | inactive |  |  |  |  | -0.176% [at 18.6 µM] | -0.162% [at 18.6 µM] | 0.0274% [at 18.6 µM] | -0.164% [at 18.6 µM]
CCOCCOCC | inactive | inactive | inactive | inactive | inactive |  | inactive | inactive | inactive | inactive |  |  |  | 
C=C(C)c1cccc(C(C)(C)N=C=O)c1 | inactive | inactive | inactive | inactive | inactive |  | inactive | inactive | inactive | inactive |  |  |  | 
CCc1occc(=O)c1O | inactive | inactive | inactive | inactive | inactive |  | inactive | inactive | inactive | inactive |  |  |  | 
CCCCOC(=O)C(C)O (centres undefined) | inactive | inactive | inactive | inactive | inactive | inactive | inactive | inactive | inactive | inactive |  |  |  | 
CCC(=O)CC | inactive | inactive | inactive | inactive | inactive |  | inactive | inactive | inactive | inactive |  |  |  | 
OC[C@@H](O)C(O)[C@@H](O)CO (some centres undefined) | inactive | inactive | inactive | inactive | inactive |  | inactive | inactive | inactive | inactive |  |  |  | 
CSc1cnccn1 | inactive | inactive | inactive | inactive | inactive | inactive | inactive | inactive | inactive | inactive |  |  |  | 
CC(=O)OCC(=O)Nc1cc(C#N)cc(NC(=O)COC(C)=O)c1Cl | inactive | inactive | inactive | inactive | inactive | inactive | inactive | inactive | inactive | inactive |  |  |  | 
CCO[Si](CC)(OCC)OCC | inactive | inactive | inactive | inactive | inactive | 61.1 µM (active) | inactive | inactive | inactive | inactive |  |  |  | 
CCCCCCCCCCOC(C)=O | inactive | inactive | inactive | inactive | inactive | inactive | inactive | inactive | inactive | inactive |  |  |  | 
